Rows were chosen to be rich in hits. Some 9.1% of all compounds tested hit in one or more screens of this group.
M1 antag – blocks the rat M1 muscarinic receptor response to acetylcholine; P08482; CHO-M1 cells, Fluo-4 calcium, ACh EC80 antagonist mode; active compounds read low; B-score at 10 µM; actives 3.4% (n = 64,000); AID 628;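 active = calcium fluorescence response, raw or row-and-column corrected B-score, differing from the plate sample mean either way at a set confidence level, mostly lower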
Target sequence (P08482 whole entry, looked up): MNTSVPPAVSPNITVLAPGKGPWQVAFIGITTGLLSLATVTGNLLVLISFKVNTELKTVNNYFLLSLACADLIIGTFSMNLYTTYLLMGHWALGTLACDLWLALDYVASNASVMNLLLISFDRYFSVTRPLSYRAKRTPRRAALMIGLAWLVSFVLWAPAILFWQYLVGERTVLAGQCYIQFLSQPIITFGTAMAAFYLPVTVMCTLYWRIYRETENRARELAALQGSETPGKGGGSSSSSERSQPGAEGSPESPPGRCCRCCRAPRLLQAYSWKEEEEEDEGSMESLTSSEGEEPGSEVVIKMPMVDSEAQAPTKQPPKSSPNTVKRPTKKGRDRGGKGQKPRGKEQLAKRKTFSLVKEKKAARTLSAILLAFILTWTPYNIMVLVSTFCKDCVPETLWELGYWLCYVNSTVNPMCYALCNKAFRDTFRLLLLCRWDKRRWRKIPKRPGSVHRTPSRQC
M1 agonist – activates the M1 muscarinic receptor | CHO-M1 cells, Fluo-4 calcium fluorescence, agonist mode; active compounds read high | actives 3% (n = 64,000) | B-score at 10 µM;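 active = fluorescence rise, raw or as B-score row- and column-corrected plate score, outside the 99.7% band of its plate's samples, either direction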
mHtt clearance – compounds clearing mutant huntingtin protein; HeLa Exon1htt(103Q)mCFP, aggregate imaging; zero = plate's median compound well; inhibition, % at 1.5 µM; actives 0.42% (n = 47,000); AID 853;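 active = inhibition of aggregate fluorescence above about 70%, also judged a hit by eye on the cell image, limit read from the data, passing the limit was not always enough; inconclusive = no rule stated for this call; inactive = not judged a hit on image review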;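 note: cells exposed to compound for three days before fixation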
D1 allo mod – allosteric modulators of human D1 dopamine receptor. P21728. HEK293 D1, CRE-luciferase, dopamine EC30 potentiation; actives deviate in either direction. B-score at 10 µM. actives 5.9% (n = 58,000);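 active = luminescence count or its row- and column-corrected plate score outside the 99.7% band of the plate's sample wells, on either side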
D1 mod confirm – D1 receptor (human) allosteric modulation, confirmed; shares compounds with D1 allo mod; HEK293 D1 CRE-luciferase, dopamine EC30 potentiation; active compounds read high; luminescence at 10 µM; actives 88% (n = 2,200);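 active = luminescence in either of two replicates above the same-plate mean plus 3 SD of the low-dose dopamine control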
D1 no dopamine – secondary test of D1 modulators: activity without dopamine; HEK293 D1 CRE-luciferase, luminescence, no dopamine; active compounds read high; actives 0.8% (n = 1,900); luminescence at 10 µM; AID 646; shares compounds with D1 allo mod; in the data active = luminescence above about 3900
Isoprot counter – isoproterenol response counter-screen activity for D1 modulators. shares compounds with D1 allo mod. HEK293 D1 CRE-luciferase, isoproterenol EC30 counter-screen; active compounds read high. luminescence at 10 µM. actives 63% (n = 2,200). AID 647;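 active = luminescence in either replicate above plate mean of wells with a partly effective reference agonist dose plus 3 SD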;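 note: isoproterenol raises cAMP through native beta-adrenoceptor Gs so signal bypasses D1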
Of the large screens only hits and unclear results are named; the others gave an inactive call (follow-up assays come after a bar, where shown).

Nc1nc(OCC(F)(F)F)cc(Oc2ccccc2F)n1	D1 allo mod 8.7 | D1 mod confirm 14824 | D1 no dopamine inactive | Isoprot counter 3436
CCOC(=O)C1=CN(C)C=C(C(=O)OCC)C1c1ccsc1	M1 antag 2.2, D1 allo mod 5.8 (no result: mHtt clearance) | D1 mod confirm inactive | D1 no dopamine inactive | Isoprot counter inactive
O=C(Nc1ccc(F)cc1)N1CCN(c2nc3ccccc3s2)CC1	none
Cc1ccc(-c2nnc3n2N=C(c2ccccc2Br)CS3)cc1	D1 allo mod 16.4 (no result: mHtt clearance) | D1 mod confirm 15256 | D1 no dopamine inactive | Isoprot counter 5504
CCN=C(Nc1ccc2c(c1)OCO2)SC1CC(=O)N(c2ccc(OC)cc2)C1=O (configuration not stated)	none (no result: M1 antag, M1 agonist, D1 allo mod)
CCOc1ccc2nc(NC(=O)Cn3cnc4c3c(=O)n(C)c(=O)n4C)sc2c1	none (no result: mHtt clearance)
CCCNc1nc2c(c(=O)[nH]c(=O)n2C)n1CCc1ccccc1	D1 allo mod 3.1 (no result: mHtt clearance) | D1 mod confirm 8752 | D1 no dopamine inactive | Isoprot counter inactive
Cc1cc(C)cc(NC(=O)c2nccnc2C(=O)O)c1	none (no result: M1 antag, M1 agonist, D1 allo mod)
COc1ccc(/C=C/c2ccncc2)cc1	none (no result: M1 antag, M1 agonist, D1 allo mod)
Cc1ccc(C(=O)N/C(=C\c2cn(-c3ccccc3)nc2-c2ccccc2)C(=O)N2CCOCC2)cc1	none (no result: M1 antag, M1 agonist, D1 allo mod)
CCSc1nnc(NC(=O)c2cnccn2)s1	none (no result: mHtt clearance)
N#Cc1c(SCC(N)=O)nsc1SCc1ccccc1Cl	D1 allo mod 5.62 (no result: mHtt clearance) | D1 mod confirm 5884 | Isoprot counter 2992
CN1C(=O)c2ccc(N(C)C)cc2C1=O	none (no result: D1 allo mod)
COC(=O)c1ccc(Oc2cc(C)nc(SC)n2)cc1	D1 allo mod 5.35 | D1 mod confirm 15492 | D1 no dopamine inactive | Isoprot counter 3488
CCn1c(=O)cc(SCC(=O)Nc2ccc3c(c2)OCO3)c2ccccc21	D1 allo mod 5.22 (no result: mHtt clearance) | D1 mod confirm 9432 | D1 no dopamine inactive | Isoprot counter inactive
CCOc1cc2c(C#N)c(N3CCOCC3)nc(N)c2c(N)n1	D1 allo mod 12 (no result: mHtt clearance) | D1 mod confirm 11932 | D1 no dopamine inactive | Isoprot counter 4580
O=c1[nH]c(SCCOc2ccccc2)nc2ccccc12	D1 allo mod 5.3 | D1 mod confirm 7564 | Isoprot counter 3064
CC(c1nnc(SCC(=O)NC(=O)NCc2ccco2)n1-c1ccc(Cl)cc1)N(C)C (configuration not stated)	none (no result: mHtt clearance)
c1ccc(C2=Nn3c(nnc3-c3ccncc3)SC2)cc1	D1 allo mod 2.89 (no result: mHtt clearance) | D1 mod confirm 9856 | D1 no dopamine inactive | Isoprot counter inactive
CC(C)CC1(C)NC(=O)NC1=O (configuration not stated)	D1 allo mod 2.99 | D1 mod confirm inactive | D1 no dopamine inactive | Isoprot counter inactive
Cc1c(NS(=O)(=O)c2ccc3c(c2)n(C)c(=O)n3C)c(=O)n(-c2ccccc2)n1C	none
CC(NC(=O)C1CCC(=O)N1Cc1ccc(F)cc1)c1ccc2c(c1)OCCO2 (configuration not stated)	D1 allo mod 2.1 | D1 mod confirm inactive | D1 no dopamine inactive | Isoprot counter inactive
Cc1cc(N2CCCCCC2)nc(-c2ccccc2O)n1	none
Cc1noc(C)c1S(=O)(=O)Nc1ccc(C(=O)N2CCc3ccccc3C2)cc1	none (no result: mHtt clearance)
COC(C)(C)c1cc(C(C)(C)C)nc(N)n1	D1 allo mod 3.1 | D1 mod confirm 10892 | Isoprot counter 2772
N#Cc1c(-c2ccco2)cc(-c2cccnc2)nc1N	D1 allo mod 8.3 | D1 mod confirm 14352 | D1 no dopamine inactive | Isoprot counter 5436
CCOC(=O)N1CC=C2C(C#N)=C(N)C(C#N)(C#N)[C@H](c3ccc(OC(C)C)c(OCC)c3)[C@H]2C1	none
O=C(Nc1ccccc1-c1ccccc1)c1cnccn1	D1 allo mod 5.2 (no result: mHtt clearance) | D1 mod confirm 9324 | D1 no dopamine inactive | Isoprot counter 2964
O=c1c2c3c(sc2n2c(=S)[nH]nc2n1Cc1ccccc1)CN(Cc1ccccc1)CC3	none (no result: M1 antag, M1 agonist, D1 allo mod)
CC(CCc1ccco1)NC(=O)Cn1ncc2c1-c1ccccc1OC2 (configuration not stated)	none
CC(C)Cn1c(=O)c2c(c3ccccc31)OC(C)C(=O)N2 (configuration not stated)	D1 allo mod 4.2 | D1 mod confirm 7512 | D1 no dopamine inactive | Isoprot counter inactive
COc1cccc(-n2nnc3c(=O)n(CC(=O)NC4CCCC4)cnc32)c1	D1 allo mod 4.4 | D1 mod confirm inactive | D1 no dopamine inactive | Isoprot counter inactive
Cc1cc(-c2nnc3n2N=C(c2ccc(-c4ccccc4)cc2)CS3)n[nH]1	none (no result: mHtt clearance)
CC(C)n1c(SCC(=O)N2CCCC2)nc2c1c(=O)n(C)c(=O)n2C	D1 allo mod 6.41 (no result: mHtt clearance) | D1 mod confirm 13032 | D1 no dopamine inactive | Isoprot counter inactive
CCOc1cc(-c2cc(-c3ccc(N)cc3)nc(N)c2C#N)ccc1O	D1 allo mod 8.6 (no result: mHtt clearance) | D1 mod confirm 19856 | D1 no dopamine inactive | Isoprot counter 11240
Cc1cc2ncn(/N=C/c3ccc([N+](=O)[O-])o3)c2cc1C	none (no result: M1 antag, M1 agonist, D1 allo mod)
COc1ccc(CNc2ccc(S(N)(=O)=O)cc2)c(OC)c1OC	D1 allo mod 5.3 | D1 mod confirm 7284 | D1 no dopamine inactive | Isoprot counter 3240
CCOC(=O)CSc1cc(=O)n(CC)c2ccccc12	none (no result: M1 antag, M1 agonist, D1 allo mod)
O=C(COC(=O)CCc1c[nH]c(=O)[nH]1)Nc1ccccc1	none (no result: mHtt clearance)
CC(=O)Oc1ccc2c(c1)cc(C)n2C	none (no result: M1 antag, M1 agonist, D1 allo mod)
CCOC(=O)C1CCCN(C(=O)c2cc(=O)c3ccccc3o2)C1 (configuration not stated)	none (no result: mHtt clearance)
CCCc1cc(C(N)=O)c(NC(=O)c2ccco2)s1	D1 allo mod 5 | D1 mod confirm 10424 | D1 no dopamine inactive | Isoprot counter 3216
COc1cc2ccccc2cc1C(=O)Nc1cccnc1	none (no result: mHtt clearance, D1 allo mod)
O=S(=O)(c1cccs1)N1CCN(c2ccccn2)CC1	D1 allo mod 11 | D1 mod confirm 10548 | D1 no dopamine inactive | Isoprot counter inactive
CCOC(=O)N1CCN(c2ccc(Cl)c(Cl)c2)CC1	none (no result: mHtt clearance)
COc1ccc(Nc2cc(C)nc(N3CCOCC3)n2)cc1	D1 allo mod 3.55 | D1 mod confirm 8656 | D1 no dopamine inactive | Isoprot counter 3728
Cc1onc(-c2ccccc2Cl)c1C(=O)Nc1nnc(Cc2ccc(Cl)cc2)s1	none (no result: M1 antag, M1 agonist, D1 allo mod)
N/C(=N/O)c1nc(N2CCCC2)nc(N(c2ccccc2)c2ccccc2)n1	D1 allo mod 7.2 (no result: mHtt clearance) | D1 mod confirm 13376 | D1 no dopamine inactive | Isoprot counter 4252
CC1Cc2ccccc2N1C(=O)CSc1nc2cc3c(cc2cc1C#N)OCO3 (configuration not stated)	D1 allo mod 5.1 | D1 mod confirm 13756 | D1 no dopamine inactive | Isoprot counter 4904
